This is an account of results in PubChem BioAssay.

Test [1] in a line: galactose survival enhancers in mitochondrial complex I cybrids – cell-based, galactose medium, ATP luminescence, primary screen (AID 1645843;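 active means z-score of at least 1.8 in each of two replicates, scored against plate mean and spread of sample wells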;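 further: positive z means more ATP and so rescue of galactose-driven cybrid death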). The conditions noted are these: complex I mutant cybrid cells, 72 h, stronger effect = higher value.
The next test relates to F380Y. Kind of test: BK channel mutant inhibitors and activators – cell-based, U2OS BacMam, thallium flux, beta subunits, selectivity assay, profiling panel (AID 1259406;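 active means thallium flux through the channel raised or lowered by more than 3 SD from vehicle-only wells, actives on both sides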;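 further: initial slope of Thallos dye fluorescence rise after thallium is added; log ratio against the mean of 0.3% DMSO vehicle wells on the same plate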). The note with it: U2OS BacMam BK variants, at 30 µM.
A further test concerns F380Y/beta1. The test is described as above. The note with it: U2OS BacMam BK variants, at 30 µM.
The target of test [2] is NAD(+) hydrolase SARM1 (Homo sapiens) (UniProt Q6SZW1). Kind of test: blocking NAD cleavage by SARM1 SAM-TIR – cell lysate, NAD-Glo luminescence (AID 1508614;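 active means compound whose remaining NAD level is above about 45 nM, limit read from the data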). The note with it: SAM-TIR HEK293T lysate NADase, at 1 µM, stronger effect = higher value.
NAD(+) hydrolase SARM1 (Homo sapiens), sequence (Q6SZW1 whole entry, looked up): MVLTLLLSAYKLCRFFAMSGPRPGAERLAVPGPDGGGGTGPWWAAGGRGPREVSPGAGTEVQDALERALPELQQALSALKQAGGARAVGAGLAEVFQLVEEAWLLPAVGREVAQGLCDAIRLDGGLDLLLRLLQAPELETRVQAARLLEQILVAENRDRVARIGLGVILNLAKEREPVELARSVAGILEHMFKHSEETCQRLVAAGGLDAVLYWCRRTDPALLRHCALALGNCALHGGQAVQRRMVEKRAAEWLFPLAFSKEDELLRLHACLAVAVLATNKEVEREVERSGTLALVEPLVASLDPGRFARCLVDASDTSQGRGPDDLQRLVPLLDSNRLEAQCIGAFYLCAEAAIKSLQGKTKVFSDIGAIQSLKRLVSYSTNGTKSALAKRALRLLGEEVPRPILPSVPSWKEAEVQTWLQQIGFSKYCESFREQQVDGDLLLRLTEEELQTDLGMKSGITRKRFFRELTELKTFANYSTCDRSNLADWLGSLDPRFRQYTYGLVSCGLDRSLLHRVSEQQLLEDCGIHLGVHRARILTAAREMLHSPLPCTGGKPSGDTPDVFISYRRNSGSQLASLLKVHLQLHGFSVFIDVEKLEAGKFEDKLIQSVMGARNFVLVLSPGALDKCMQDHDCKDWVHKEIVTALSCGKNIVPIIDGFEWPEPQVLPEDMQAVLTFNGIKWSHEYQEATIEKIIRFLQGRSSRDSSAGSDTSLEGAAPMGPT
The nature of test [3]: growth inhibition, single agent or in combination, cell-based, chromothripsis tumors, cisplatin or BGB combos (AID 1671449).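 Further: cells exposed for 96 hours; 0% = vehicle DMSO and 100% = killing by high DMSO.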 The conditions noted are these: LFS_MB_P medulloblastoma cells.
Test [4] can be described thus: growth inhibition, single agent and combos, cell-based, chromothripsis tumors, cisplatin or BGB combos (AID 1671450).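 Further: cells exposed to compound for four days; 0% = vehicle DMSO and 100% = cell killing by high DMSO.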 The note with it: HDN33 neuroblastoma cells, stronger effect = higher value.
Test [5] can be described thus: growth inhibition, single agents and combos, ICB984, cell-based, cisplatin or BGB combos, synergistic combos for chromothripsis tumors (AID 1671451; call rule not given here;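 further: cells exposed for 96 hours before readout; 0% = vehicle DMSO and 100% = killing by high DMSO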). The conditions noted are these: ICB984 medulloblastoma cells, drug combinations, stronger effect = higher value.
The nature of test [6]: growth inhibition, single agents and combos, LFS_MB_1R, cell-based, cisplatin or BGB combos, synergistic combos for chromothripsis tumors (AID 1671452).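 Further: cells exposed for 96 hours before readout.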 The conditions noted are these: LFS_MB_1R medulloblastoma cells, stronger effect = higher value.
Test [7] is described as follows: growth inhibition, single agents and combos, HTB85, cell-based, BGB or cisplatin IC20 combos, synergistic combos for chromothripsis tumors (AID 1671453).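 Further: cells exposed for 96 hours before readout; 0% = vehicle DMSO and 100% = high DMSO killing control.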 The note with it: HTB85 osteosarcoma cells, drug combinations, stronger effect = higher value.
Test [8] can be described thus: growth inhibition, single agents and combos, CRL2098, cell-based, BGB or cisplatin IC20 combos, synergistic combos for chromothripsis tumors (AID 1671454).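 Further: cells exposed for 96 h before readout; 0% = vehicle DMSO and 100% = killing by high DMSO.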 The conditions noted are these: CRL2098 osteosarcoma cells, drug combinations, stronger effect = higher value.
The nature of test [9]: growth inhibition, single agents and combos, HD-MB03, cell-based, BGB or cisplatin IC20 combos, synergistic combos for chromothripsis tumors (AID 1671455; in the data active means inhibition above about 83%;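 further: 0% = vehicle DMSO and 100% = high DMSO as cytotoxic control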). The note with it: HD-MB03 medulloblastoma cells, stronger effect = higher value.
Test [10] can be described thus: growth inhibition, single agents and combos, UWB1.289, cell-based, BGB or cisplatin combos, synergistic combos for chromothripsis tumors (AID 1671456).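 Further: cells exposed to compound for four days; 0% = vehicle DMSO and 100% = killing by high DMSO.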 The conditions noted are these: UWB1.289 ovarian carcinoma cells, stronger effect = higher value.
A short description of test [11]: growth inhibition, single agents and combos, LFS_MB_2R, cell-based, cisplatin combos, synergistic combos for chromothripsis tumors (AID 1671457).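 Further: cells exposed to compound for four days before readout.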 The note with it: LFS_MB_2R medulloblastoma cells, stronger effect = higher value.
The nature of test [12]: growth inhibition, MDA-MB-436, cell-based, BGB or cisplatin combos, synergistic combos for chromothripsis tumors (AID 1671458; call rule not given here;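 further: cells exposed for 96 hours; 0% = vehicle DMSO and 100% = killing by high DMSO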). The conditions noted are these: MDA-MB-436 breast carcinoma growth inhibition, drug combinations, stronger effect = higher value.
Test [13] is described as follows: UWB1.289_BRCA1 ovarian cancer growth, cell-based, BGB or cisplatin combinations (AID 1671459). The note with it: UWB1.289 BRCA1 ovarian carcinoma, drug combinations, stronger effect = higher value.
Test [14] can be described thus: drug combination toxicity in non-malignant astrocytes – cell-based, BGB or cisplatin IC20 combos, cytotoxicity control for chromothriptic childhood tumor combination screen (AID 1671460).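 Further: cells exposed to compounds for 96 hours before viability readout; 0% = vehicle and 100% = killing control.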 The note with it: Human astrocytes, viability inhibition, drug combinations, at 0.5 µM, stronger effect = higher value.
Test [15] is described as follows: BT084 cell growth, single and combined drugs, ICGC_MB145, cisplatin and BGB IC40 combos (AID 1671461).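 Further: cells exposed to drugs for 96 hours; 0% = vehicle DMSO and 100% = high DMSO full killing control.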 The note with it: BT084 medulloblastoma cells, drug combinations, stronger effect = higher value.
The nature of test [16]: RCMB18 cell growth, single agent and combined, cisplatin and BGB IC40 combos (AID 1671462).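 Further: cells exposed to compound for four days.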 The note with it: RCMB18 medulloblastoma cells, stronger effect = higher value.
Test [17] can be described thus: CRL1545 cell growth, single agent and combined, cisplatin and BGB IC20 combos (AID 1671464).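 Further: cells exposed to compound for 96 hours before readout; 0% = vehicle DMSO and 100% = high DMSO killing control.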 The conditions noted are these: CRL1545 osteosarcoma cells, stronger effect = higher value.
The mark [18] stands for this setting: measured here: combination with BGB IC40, at 0.05 µM.
Where [19] appears, read: measured here: with BGB IC20 combination, at 0.5 µM.
Setting [20] is: measured here: with cisplatin IC20 combination, at 0.5 µM.
Where [21] appears, read: measured here: combination with cisplatin, at 0.5 µM.
Setting [22] is: measured here: combination with cisplatin, at 5 µM.

“And” between values parts separate entries of the source, which are not always exact repeats. Equal entries are not always repeated. The source made the active and inactive calls. Unless noted, no stated cut-off is given here; in the data, active means inhibition above about 80%; inactive means the rest.

As to `O=C(O)/C=C/c1ccc(Cn2ccnc2)cc1`, the z-score in [1] was 0 (inactive) and 0.26 (inactive). Besides, the log fold change Tl+ flux was 0.00524 (inactive) in the test with F380Y and 0.0144 (inactive) in the test on F380Y/beta1.
Turning to `Cc1cccc(C)c1NC(=O)C(C)N` (centres undefined), the z-score in test [1] is 0.04 (inactive) and 0.79 (inactive). In addition, the log fold change Tl+ flux with F380Y was -0.00461 (inactive); in the test with F380Y/beta1 it was -0.0545 (inactive).
In the case of `Nc1ccn([C@H]2CC[C@@H](CO)O2)c(=O)n1`, in test [2], the remaining NAD is 10 nM (inactive). Besides, the z-score in test [1] is 0.025 (inactive) and 0.685 (inactive). The results for the log fold change Tl+ flux with F380Y and with F380Y/beta1 were 0.0263 (inactive) and 0.0264 (inactive), respectively.
Take `CCc1c(C)[nH]c2c1C(=O)C(CN1CCOCC1)CC2` (centres undefined): in test [1], the z-score is 0.39 (inactive) and -0.105 (inactive). The log fold change Tl+ flux in the test on F380Y is 0.0409 (inactive); in the test with F380Y/beta1, 0.015 (inactive).
As to `O=C1CCc2ccc(OCCCCN3CCN(c4cccc(Cl)c4Cl)CC3)cc2N1`, the remaining NAD in test [2] was 10 nM (inactive). In addition, the z-score in test [1] was -1.88 (inactive) and -2.22 (inactive). The log fold change Tl+ flux with F380Y is 0.0772 (inactive); in the test on F380Y/beta1, 0.0377 (inactive).
What is called inhibition is the change of the read-out against control, counted positive when it falls. As for `Cn1nnc2c(C(N)=O)ncn2c1=O`, the remaining NAD in test [2] was 10 nM (inactive). For the same compound, in test [1], the z-score is -0.305 (inactive) and -0.09 (inactive) and 0.155 (inactive). Also, the inhibition is -17.4% (inactive) and 18.8% (inactive) in test [3] (at 0.5 µM, stronger effect = higher value); -10.2% and -21.6% in test [3] (measured here: combination with BGB IC20, at 0.005 µM); 14.1% and -10.5% in test [3] (measured here: combination with BGB IC40, at 0.005 µM); 2.17% and -11.4% in test [3] (setting [18]); -29.5% and 9.38% in [3] (measured here: combination with cisplatin, at 0.5 µM, stronger effect = higher value); -24.1% and -22.5% in [3] (measured here: combination with cisplatin, at 5 µM, stronger effect = higher value). Moreover, the inhibition in test [4] (BGB combo, at 5 µM) is 22.2% and -9.06%; in test [4] (at 0.5 µM), 13.3% (inactive) and -1.85% (inactive); in test [4] (cisplatin combo, at 5 µM), 6.08% and -19.1%; in test [4] (setting [19]), 17.6% and 6.04%; in test [4] (setting [20]) it was 10.1% and -5.64%; in test [4] (single agent, at 5 µM), 14.8% and -8.19%. The inhibition in test [5] (BGB IC20 combo, at 0.005 µM) was -9.22% and 1.55%; in [5] (BGB IC40 combo, at 0.005 µM), -2.52% and -17.2%; in test [5] (BGB IC40 combo, at 0.05 µM), -13.6% and -3.32%; in test [5] (at 0.5 µM), -14.5% (inactive) and -3.73% (inactive); in test [5] (cisplatin combo, at 0.05 µM), -17.6% and -3.32%; in test [5] (cisplatin combo, at 0.5 µM) it was -0.899% and 2.38%. Also, the inhibition in [5] (cisplatin combo, at 5 µM) is -10.6% and -15.5%; in [5] (measured here: 5 uM single agent, at 5 µM), 10.8% and -28.4%; in [6] (at 0.5 µM) it was -13.9% (inactive) and 3.35% (inactive); in test [6] (setting [18]), -9.42% and 8.49%; in test [6] (setting [21]) it was -8.99% and 3.26%; in [6] (setting [22]) it was -56.8% and -3.5%. Moreover, the inhibition in [7] (at 0.5 µM) was 6.66% (inactive) and -23.3% (inactive); in test [7] (measured here: with BGB IC20, at 0.5 µM) it was 9.09% and -44.6%; in test [7] (measured here: with BGB IC20, at 5 µM) it was 6.52% and -4.64%; in test [7] (measured here: with cisplatin IC20, at 0.5 µM), -3.99% and -22.6%; in [7] (measured here: with cisplatin IC20, at 5 µM) it was -15.9% and 29.4%; in test [7] (single agent, at 5 µM), 7.64% and -1.96%. For the same compound, the inhibition was -9.21% (inactive) and -17.1% (inactive) in test [8] (at 0.5 µM); -17.8% and -2.5% in test [8] (measured here: combination with BGB at IC20, at 0.5 µM); 7.75% and -28.9% in test [8] (measured here: combination with cisplatin at IC20, at 0.5 µM); -0.81% (inactive) and -5.74% (inactive) in test [9] (at 0.5 µM); -12.4% and -6.59% in test [9] (measured here: combo with BGB at IC20, at 0.5 µM); 4.26% and -10.3% in [9] (measured here: combo with cisplatin at IC20, at 0.5 µM). The inhibition in test [10] (at 0.5 µM) is 10.5% (inactive) and 0.13% (inactive); in [10] (measured here: inhibition with BGB combination, at 0.05 µM), 4.75% and -18.9%; in test [10] (measured here: inhibition with cisplatin combination, at 0.05 µM) it was 25.6% and -6.43%; in test [11] (at 0.5 µM) it was 7.22% (inactive) and -24.1% (inactive); in test [11] (setting [21]), 1.03% and -18.7%; in test [11] (setting [22]), 8.16% and -14%. Further, the inhibition was 6.91% (inactive) and -16.3% (inactive) in test [12] (at 0.5 µM); 12.9% and -14.6% in test [12] (measured here: BGB combination, at 0.5 µM); 4.06% and -13.6% in [12] (measured here: BGB combination, at 5 µM); 2.96% and -35.2% in [12] (measured here: cisplatin combination, at 0.5 µM); 1.26% and -29.8% in test [12] (measured here: cisplatin combination, at 5 µM); 6.41% and 2.63% in [13] (BGB combination, concentration series, at 5 µM). Also, the inhibition in test [13] (at 0.5 µM) is 6.2% (inactive) and -1.71% (inactive); in [13] (cisplatin combination, concentration series, at 5 µM) it was -10.8% and 7.27%; in test [14], 14.2% (inactive) and -4.55% (inactive); in [14] (measured here: combo with BGB IC20), 6.32% and -9.95%; in test [14] (measured here: combo with cisplatin IC20) it was 16.8% and -6.6%; in [15] (at 0.5 µM), -1.52% (inactive) and -18.4% (inactive). Moreover, the inhibition in test [15] (cisplatin combination, at 0.5 µM) was -21% and -7.48%; in test [15] (cisplatin combination, at 5 µM) it was 1.38% and -35.6%; in [15] (measured here: BGB IC40 combination 0.05 uM, at 0.05 µM) it was -9.43% and 0.326%; in [15] (single agent, at 5 µM), 8.38% and -21.4%; in test [16] (at 0.5 µM), -3.58% (inactive) and -13.6% (inactive); in test [16] (cisplatin combo, at 5 µM) it was -29.7% and 13.3%. Further, the inhibition was 7.57% and -3.63% in test [16] (measured here: BGB IC40 combination, at 0.05 µM); -5.87% and -11.2% in test [16] (setting [21]); -2.81% and -25.8% in [16] (single agent, at 5 µM); -15.1% (inactive) and -33.6% (inactive) in test [17] (at 0.5 µM); -16.2% and -3.96% in test [17] (setting [19]); -16.4% and -48.4% in test [17] (setting [20]). Further, the inhibition is -25.4% and 17.1% in [17] (single agent, at 0.05 µM); -10.6% and 18.5% in test [17] (single agent, at 5 µM). Further, the results for the log fold change Tl+ flux in the test on F380Y and in the test with F380Y/beta1 were -0.0478 (inactive) and -0.022 (inactive), respectively.
